# Compound activity: PubChem BioAssay, several laboratories
# Hits are enriched below; roughly 1.6% of the tested compounds scored in any of these assays.
# ATG4B inhibitor: inhibitors of human ATG4B cysteine protease. ATG4B cleavage of LC3-PLA2, NBD-HPC fluorescence, 1 h. Q9Y4P1. 340,000 compounds, 0.51% hits. inhibition, % at 8.33 µM; in the data active = inhibition above about 40%
# PKA-R1A activ: activators of PKA-R1A complex; P00514+P68181; PKA-R1A dissociation, Cy5-IP20 fluorescence polarization; scaled: DMSO 0%, 113 µM cGMP 100%; activation, % at 11.4 µM; 340,000 compounds, 0.083% hits;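 active = percent activation above the mean of all tested compounds plus 3 SD, cut at about 19% in these data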;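 also: higher means more PKAc released from R1A so a rise in polarization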
# CendR NRP1 mod: alters CendR peptide binding to human NRP-1. O14786. FAM-RPARPAR peptide binding to NRP-1, fluorescence polarization. inhibition, % at 25 µM. 360,000 compounds, 0.85% hits;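 active = inhibition or corrected inhibition above about 18%, plus a signal ratio from 0.5 to 1.5, limit read from the data, passing the limit was not always enough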
# PKA-R2B act: activates the human PKA-R2B holoenzyme complex; activation, % at 11.4 µM; PKA-R2B holoenzyme dissociation, Cy5-IP20 fluorescence polarization; R2B truncated from residue 108, S112A mutant; 0% DMSO only, 100% 113 µM cGMP; AID 504700; 340,000 compounds, 0.079% hits; P22694+P31323;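 active = activation above a cutoff set at the mean over all compounds plus 3 SD, cut at about 18% in these data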;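 also: higher means more holoenzyme dissociation and a rise in polarization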
# VLA-4 inh: inhibition in a human VLA-4 binding assay | AID 2557 | VLA-4 expressing cells, ligand binding flow cytometry | P13612 | 330,000 compounds, 0.2% hits | inhibition, % (about 7 µM as worked out from the volumes in the protocol); in the data active = inhibition above about 50%
# * marks the source's active call; other numbers are inactive results; / = no result shown.
SMILES,ATG4B inhibitor,PKA-R1A activ,CendR NRP1 mod,PKA-R2B act,VLA-4 inh
COc1ccc(NC(=O)c2ccccc2NC(=O)COc2ccccc2)cc1,-9.2,-3.7,-14.5,-3.5,24.8
C=CCC(C#Cc1ccc(C)cc1)N(CC)CC (stereo not drawn),1.1,-4.5,28.7*,7.1,25.9
CC1CCCC(C)N1C(=O)COC(=O)c1ccc(F)c(S(=O)(=O)N2CCOCC2)c1 (stereo not drawn),1.7,3.5,22.6*,-9.7,7.1
O=C(NCc1ccccc1Cl)c1ccccc1CCc1ccccc1,29.5,4.7,11.1,-1.4,6.2
COc1ccccc1COc1ccc2c(C)c(CC(=O)O)c(=O)oc2c1C,-0.2,1.6,36.3*,0.5,-4.0
CCOC(=O)c1sc(-c2ccc(F)cc2)cc1NC(=O)Nc1ccccc1OC,-4.7,-13.8,-1.9,-10.9,-3.3
COCCNC(=O)CN(Cc1cccs1)C(=O)CCC(=O)Nc1nccs1,-3.8,-2.2,9.0,-10.0,16.5
CCCNC(=O)c1ccc(Cn2cc(-c3ccc(OC)cc3)nc2C(C)N)cc1 (stereo not drawn),5.4,-1.0,-2.6,-7.6,21.4
COc1ccc(Cn2c3ccc(OC)cc3c3nc4ccccc4nc32)cc1,16.5,7.8,48.9*,-4.8,5.8
COc1ccc(O)c(C(=O)c2cnn(C(=O)c3cccc(N(C)C)c3)c2)c1,-5.8,15.7,-5.3,-4.3,-4.0
CCC(C)Nc1nc(N)c([N+](=O)[O-])c(Nc2cc(OC)ccc2OC)n1 (stereo not drawn),-5.6,-10.7,52.2*,-2.1,-3.6
Cc1cc(C)c(C(=O)C(C)OC(=O)Cn2cnc3c2c(=O)n(C)c(=O)n3C)cc1C (stereo not drawn),2.5,-3.3,0.2,10.5,6.2
COc1ccc(NS(=O)(=O)c2cc(NC(=O)c3ccc(=O)[nH]c3)ccc2N2CCCC2)cc1,-19.9,10.1,16.9,7.2,-0.9
CCN1C(=O)[C@@H]2[C@@H](c3ccc(-c4cc(C(C)=O)cs4)cc3)N3CCC[C@@]3(C(=O)OC)[C@@H]2C1=O,-10.0,-5.8,24.4*,-8.2,/
COc1ccc(N2CCN(C(=O)c3ccc(Br)cc3)CC2)c([N+](=O)[O-])c1,-2.1,4.8,16.4*,1.3,5.6
O=C(NCc1ccccc1)c1cccc(NC(=O)c2ccccc2)c1,8.2,5.2,-13.0,-3.8,/
COc1ccc(CC(=O)OCC(=O)c2ccc(OC)c(OC)c2)cc1,-8.9,0.8,17.2*,-6.2,16.9
Clc1ccccc1-c1ccc2ncnc(NCc3ccc4c(c3)OCO4)c2c1,-6.8,9.3,22.3*,5.4,-5.4
Nc1ncnc2[nH]c(=S)[nH]c12,0.7,-0.9,28.8*,-9.5,/
CCC(=O)N(C)C[C@H]1Oc2ncc(C#Cc3cccnc3)cc2C(=O)N([C@@H](C)CO)C[C@@H]1C,/,-2.2,3.6,2.8,/
COc1cc(Cl)ccc1OC1(C)CCN(Cc2cccn2-c2nccs2)C1 (stereo not drawn),/,/,-3.4,/,/
CCOC(CCn1c(SCc2ccc([N+](=O)[O-])cc2)nc2ccccc2c1=O)OCC,16.1,-0.3,-3.8,-7.9,-16.6
COc1ccc2[nH]c3c(c2c1)CCN1C(=O)C(CC(=O)NCCCn2ccnc2)C[C@H](C(=O)N2CCOCC2)[C@@]31C (stereo partly drawn),/,-5.7,-3.3,-1.0,/
CS(=O)(=O)c1ccc(Cl)c(NC(=O)COC(=O)c2ccc(S(=O)(=O)N3CCCC3)cc2)c1,0.1,-11.9,21.8*,-2.1,5.3
COC(=O)C1=C(C)N(c2cccc(C)c2)C(=O)/C1=C\c1cccs1,16.2,-8.8,27.6*,-22.1,5.1
SMILES,ATG4B inhibitor,PKA-R1A activ,CendR NRP1 mod,PKA-R2B act,VLA-4 inh
CC(C)n1c(NCc2ccc(N(C)C)cc2)nc2ccccc21,1.8,1.9,29.4*,3.1,2.1
Oc1c(CN2CCOCC2)cc(CN2CCOCC2)cc1CN1CCOCC1,-0.3,-1.5,29.0*,-0.4,/
O=C(NCC1CCCCC1)c1ccc(Cl)c(S(=O)(=O)N2CCOCC2)c1,-7.9,-6.1,6.1,-3.8,0.0
CCCc1cc(C(=O)NC2CCCCC2)no1,-7.2,1.6,1.9,8.8,-0.5
COc1ccc(C(=O)Nc2ccc3nc(N4CCOCC4)sc3c2)cc1OC,-7.2,1.7,11.7,4.6,-1.8
CCCN(C)C[C@H]1Oc2ncc(Br)cc2C(=O)N([C@@H](C)CO)C[C@@H]1C,/,2.4,-3.2,-3.6,/
COc1ccc(C2=Nc3ccccc3N(C(=O)c3cccnc3)C2C(=O)NC(C)(C)C)cc1 (stereo not drawn),/,/,6.6,/,/
CCC(C)NC(=O)c1ccc2c(c1)N(Cc1ccccc1)C(=O)CS2 (stereo not drawn),1.8,-18.0,3.6,-2.0,9.8
O=C(c1ccco1)N1CCN(/C(=N/S(=O)(=O)c2cccs2)c2ccccc2Cl)CC1,-0.1,-15.5,27.3*,1.6,7.7
CN1C(=S)SC(N(O)C(=O)Nc2ccccc2)C1(C)C (stereo not drawn),-8.6,-1.1,-11.0,-4.8,3.0
COc1cc(NCCCNC(C)C)c2nccc(C)c2c1,-1.1,5.6,26.0*,2.1,/
COc1ccc(C(=O)N2CCC(C(=O)NCc3ccccn3)CC2)cc1,6.5,0.4,34.8*,-1.2,1.9
CC1NC(=O)c2cccnc2-n2c1nc1cc(F)c(F)cc1c2=O (stereo not drawn),/,12.6,-0.4,2.4,/
CCOC(=O)[C@]12CCCC=C1N(Cc1ccccc1)C(=O)[C@H](CC(=O)N1CCN(C(=O)c3ccco3)CC1)C2,/,/,-9.6,/,/
NC(c1csc(NC(=O)Nc2ccc(OC(F)(F)F)cc2)n1)C1CCCCC1 (stereo not drawn),/,/,-1.2,/,/
O=C(O)c1cn(Cc2ccccc2)c2ccc(Cl)cc2c1=O,-10.8,1.2,23.2*,3.4,20.4
CCOC(=O)Cc1ccc(NS(=O)(=O)c2ccc(SC)cc2)cc1,-8.7,-2.9,24.7*,-7.0,-5.6
CC(C)(C)n1nnnc1C(c1cc2ccccc2o1)N1CCOCC1 (stereo not drawn),/,/,-1.1,/,/
Cc1ccc(/C(N)=N/OC(=O)c2ccc(Cl)cc2Cl)cc1,14.2,0.3,51.7*,7.9,11.4
Cc1[nH]c2ccccc2c1/C=C/c1nc2ccccc2c(=O)n1-c1cccc([N+](=O)[O-])c1,-15.7,-2.8,-28.8,-4.6,-42.9
CC(C)n1ncc2c(C(=O)Nc3ccc(S(N)(=O)=O)cc3)cc(C3CC3)nc21,-3.0,7.1,45.6*,-2.3,19.6
COc1ccc(C(=O)c2coc3ccc(OC(C)=O)cc23)cc1,-6.9,2.3,-1.6,-4.4,-1.9
CCc1ncc(CO)n1Cc1cccc2ccccc12,/,-6.2,-8.0,-7.3,/
Cc1cccc2sc(NC(=O)CN3C(=O)C4CC=CCC4C3=O)nc12 (stereo not drawn),7.7,-5.1,32.5*,0.6,5.5
COc1cc(/C=N/N2C(=O)CSC2=S)ccc1O,1.4,-1.3,-78.4,6.1,-54.2
O=C(CC1C(=O)NCCN1C(=O)Nc1ccccc1)Nc1cccc(C(F)(F)F)c1 (stereo not drawn),-5.7,-5.3,43.7*,-1.3,24.9
O=S(=O)(c1ccccc1)N1CCN(c2ncccn2)CC1,-6.6,-5.8,-5.3,5.8,2.7
NC(=O)COC(=O)c1c2c(nc3ccccc13)CCC2,-9.2,3.3,20.0*,-16.5,-3.2
